The record followed here is PubChem BioAssay (NCI).

The panel holds about 83,000 compounds, 20% with a hit somewhere; the sample as a whole holds those more often.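 96-well plates, one dose, 48 hours. Percent growth reported; active if below 10.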 Values without a mark were called inactive. Active and inactive are the calls of the source.

Among the test systems are NCI-H23 lung; NCI-H226 lung; NCI-H322M lung; HOP-62 NSCLC; NCI-H460 lung; HOP-92 NSCLC; NCI-H522 lung; A549/ATCC NSCLC; 786-0 renal; COLO 205 colon.
Assay in all cases: NCI-60 one-dose screen, 48 h (100 = growth as untreated, 0 = no growth, -100 = all killed)
Holding throughout (details): 10 µM

On to `COc1ccccc1Cn1cc2c(c1-c1ccccc1)CCc1cnoc1-2`, for which the growth with NCI-H23 lung was 36.9%; in the assay on NCI-H226 lung it was 59.9%; with NCI-H322M lung, 35.1%; in the assay with HOP-62 NSCLC, 34.7%; with NCI-H460 lung it was 10.7%; with HOP-92 NSCLC it was 53.1%. The growth in the assay with NCI-H522 lung was 42.1%; in the assay on A549/ATCC NSCLC, 46.6%; with 786-0 renal, 33.5%; with COLO 205 colon, 19.6%.

For the compound `CC(=O)Oc1ccc(C2=Cc3ccc(OC(C)=O)cc3OC2C)cc1` (stereo not drawn), the growth is 49.3% in the assay on NCI-H23 lung; 82.9% in the assay with NCI-H226 lung; 98.2% in the assay on NCI-H322M lung; 81.8% in the assay on HOP-62 NSCLC; 33.7% with NCI-H460 lung; 69.4% in the assay with HOP-92 NSCLC. The growth with NCI-H522 lung was 17.2%; with A549/ATCC NSCLC, 61.5%; in the assay on 786-0 renal, 47.5%.

As for `CCOC(=O)/C(C#N)=C(/C)C1CC1`, the growth in the assay on NCI-H23 lung was 109%; with NCI-H226 lung, 95.7%; with NCI-H322M lung, 112%; with HOP-62 NSCLC, 98.5%; in the assay with NCI-H460 lung, 104%; in the assay on HOP-92 NSCLC, 86%. The growth in the assay on NCI-H522 lung is 110%; in the assay on A549/ATCC NSCLC, 99.7%; in the assay with 786-0 renal, 103%.

For the compound `CCCCCCCCCCCCc1ccc(C(=O)/C=C/C(=O)O)cc1`, the growth was 78.6% with NCI-H23 lung; 121% in the assay on NCI-H226 lung; 116% in the assay with NCI-H322M lung; 93% in the assay on HOP-62 NSCLC; 94.2% in the assay with NCI-H460 lung; 46.4% in the assay on HOP-92 NSCLC. The growth in the assay with NCI-H522 lung is -24.2% (active); in the assay with A549/ATCC NSCLC it was 78.4%; with 786-0 renal, -3.51% (active).

Consider `C#C[C@]1(O)CC[C@H]2[C@@H]3CC[C@H]4CC(F)(F)CC[C@]4(C)[C@H]3CC[C@@]21C`, for which the growth is 95.5% in the assay on NCI-H23 lung; 90.4% in the assay on NCI-H226 lung; 89% in the assay on NCI-H322M lung; 67.5% in the assay on HOP-62 NSCLC; 83.9% in the assay with NCI-H460 lung; 93.8% in the assay on HOP-92 NSCLC. Moreover, the growth with NCI-H522 lung was 105%; in the assay on A549/ATCC NSCLC it was 77.2%; in the assay with 786-0 renal, 101%; in the assay on COLO 205 colon it was 90.9%.

In the case of `COc1ccc(C(=O)/C=C/c2cc(-c3ccc4c(c3)OCO4)n[nH]2)cc1OC`, the growth is 61.6% in the assay on NCI-H23 lung; 39.6% in the assay on NCI-H226 lung; 36.3% with NCI-H322M lung; 51.1% with HOP-62 NSCLC; 15.7% with NCI-H460 lung; 55.7% in the assay with HOP-92 NSCLC. Further, the figures for the growth with NCI-H522 lung, in the assay with A549/ATCC NSCLC and with 786-0 renal were 19.4%, 37.9% and 71.7%, respectively.

For the compound `CC(C)/C=N/NC(N)=S`, the growth is 96.6% with NCI-H23 lung; 95.7% with NCI-H226 lung; 101% with NCI-H322M lung; 75.6% with HOP-62 NSCLC; 97.4% in the assay with NCI-H460 lung; 73.1% in the assay on HOP-92 NSCLC. Also, the figures for the growth in the assay on NCI-H522 lung, in the assay with A549/ATCC NSCLC and in the assay with 786-0 renal were 94%, 71.8% and 100%, respectively.

In the case of `COc1cc(-c2n/c(=C\c3c(O)[nH]c4ccccc34)cc3c2=Nc2ccccc2-3)cc(OC)c1OC`, the growth is 22.9% in the assay on NCI-H23 lung; 22% in the assay on NCI-H226 lung; 47.3% in the assay with NCI-H322M lung; 41.4% in the assay on HOP-62 NSCLC; 3.31% (active) with NCI-H460 lung; 22.9% in the assay on HOP-92 NSCLC. The values for the growth with NCI-H522 lung, in the assay on A549/ATCC NSCLC and in the assay on 786-0 renal were -7.72% (active), 9.21% (active) and 16.7%, respectively.

As to `COc1cc(NS(C)(=O)=O)ccc1Nc1c2ccc(Cl)cc2nc2c(OC)cccc12`, the growth was -23.6% (active) with NCI-H23 lung; -37.4% (active) with NCI-H226 lung; 57.5% with NCI-H322M lung; -14.3% (active) with HOP-62 NSCLC; -46.9% (active) in the assay with NCI-H460 lung; 14.5% in the assay on HOP-92 NSCLC. Also, the growth with NCI-H522 lung is -6.02% (active); in the assay with A549/ATCC NSCLC, -7.09% (active); in the assay on 786-0 renal, -39.5% (active).

In the case of `CCC(O)c1ccc(Br)cc1NC(=O)c1cccc(Cl)c1` (stereo not drawn), the growth in the assay on NCI-H23 lung is 28%; in the assay on NCI-H226 lung, -1.35% (active); with NCI-H322M lung, 29.4%; in the assay with HOP-62 NSCLC, 28%; in the assay on NCI-H460 lung, 3.22% (active); in the assay on HOP-92 NSCLC, 48.6%. Further, the growth is 24.2% with NCI-H522 lung, 4.24% (active) in the assay with A549/ATCC NSCLC and 18.1% in the assay with 786-0 renal.

For the compound `COc1ccc(C2=NNC(c3sc(Cl)nc3Cl)C2)cc1` (stereo not drawn), the growth is 93.7% in the assay on NCI-H23 lung; 54.4% with NCI-H226 lung; 90.3% in the assay with NCI-H322M lung; 72.5% in the assay on HOP-62 NSCLC; 103% in the assay with NCI-H460 lung; 75.2% in the assay with HOP-92 NSCLC. Further, the figures for the growth with NCI-H522 lung, with A549/ATCC NSCLC and with 786-0 renal were 9.05% (active), 94.7% and 99.2%, respectively.

Turning to `C=C[C@]1(C)C=C2C(=O)[C@@]3(O)OC(=O)[C@@]4(CCCC(C)(C)[C@H]34)[C@@]2(O)CC1`, the growth was -60.6% (active) in the assay with NCI-H23 lung; -55.8% (active) in the assay with NCI-H226 lung; -27.4% (active) in the assay with NCI-H322M lung; -1.33% (active) in the assay with HOP-62 NSCLC; 0.905% (active) in the assay on NCI-H460 lung; -87.6% (active) with HOP-92 NSCLC. Besides, the growth in the assay on NCI-H522 lung is -71.7% (active); in the assay with A549/ATCC NSCLC, -66.6% (active); in the assay on 786-0 renal, -98.5% (active).

For the compound `COc1ccc2c(=O)cc(C(Cl)(Cl)Cl)oc2c1`, the growth with NCI-H23 lung is -18.4% (active); in the assay on NCI-H226 lung, -29.2% (active); in the assay with NCI-H322M lung, -17.6% (active); in the assay on HOP-62 NSCLC, -14.8% (active); in the assay with NCI-H460 lung, -7.69% (active); in the assay on HOP-92 NSCLC it was -26.1% (active). Also, the growth was -51.7% (active) with NCI-H522 lung, -0.889% (active) in the assay on A549/ATCC NSCLC and 8.97% (active) in the assay with 786-0 renal.

On to `O=C(O)CCCN1C(=O)NC2(C1=O)c1ccccc1-c1ccccc12`, for which the growth in the assay with NCI-H23 lung is 93.2%; with NCI-H226 lung it was 91.1%; in the assay with NCI-H322M lung it was 101%; in the assay on HOP-62 NSCLC, 102%; in the assay with NCI-H460 lung, 105%; in the assay on HOP-92 NSCLC, 88.5%. The growth was 80.4% in the assay with NCI-H522 lung, 90.2% in the assay on A549/ATCC NSCLC and 95.2% with 786-0 renal.
